Assay outcomes from PubChem.
TSG101-PTAP inh – blocks PTAP/TSG101 interaction to inhibit HIV-1 budding | Q99816 | Fluorescence polarization, FITC-PTAP peptide / Tsg101 binding | Potency, µM (top dose mostly 115 µM), for the others: at the highest dose activity change, negative = inhibition, most hits filed as inhibitors | 340,000 tested, under 10 active | AID 493005; active = well fitted inhibition curve with a large enough effect in the main read-out, with a control signal flat, not every such curve was filed as active; inconclusive = small, poorly fitted or top-dose-only effect, or effect the other way, or a change in a side signal; inactive = no such curve, though single readings can be large or run the other way; note: % of control where 0% means no effect
Target sequence (Q99816 whole entry, looked up): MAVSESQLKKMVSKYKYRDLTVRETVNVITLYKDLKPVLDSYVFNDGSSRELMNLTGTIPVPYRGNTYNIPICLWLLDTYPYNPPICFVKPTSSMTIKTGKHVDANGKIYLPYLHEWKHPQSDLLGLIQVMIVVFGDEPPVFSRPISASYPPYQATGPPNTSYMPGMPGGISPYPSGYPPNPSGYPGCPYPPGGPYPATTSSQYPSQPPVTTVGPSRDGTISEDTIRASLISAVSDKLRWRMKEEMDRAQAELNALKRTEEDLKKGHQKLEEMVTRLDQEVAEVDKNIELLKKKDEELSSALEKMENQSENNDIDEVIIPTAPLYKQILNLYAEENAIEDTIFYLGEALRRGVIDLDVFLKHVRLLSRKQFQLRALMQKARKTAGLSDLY
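Steps: Tsg101 binding domain dispensed (10 uM final), compounds pinned in DMSO, FITC-labeled PTAP-motif peptide added (50 nM final); after 20 min binding at room temperature, polarization measured.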
MCF10A rereplic – inducers of DNA re-replication in MCF 10A breast cells. MCF 10A DNA re-replication, Hoechst nuclear intensity, 48 h. Potency, µM (doses to about 46.1 µM), for the others: top-dose activity, positive = re-replication, most hits filed as activators. 350,000 compounds, 2.9% hits; note: % of control where 0% means no effect; nearly all actives have a fitted effect of over 50% in size
KB-V1 cytotox – KB-V1 MDR subline cytotoxicity; 400,000 compounds, 3.4% hits; Potency, µM (series often up to 46.1 µM), usual class: cytotoxic; KB-V1 MDR cells viability, CellTiter-Glo, 72 h; AID 1347076; note: % is set by controls: 0 for no effect and ±100 for the full control effect; nearly all actives have a fitted effect of over 60% in size
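Cytotoxicity via CellTiter-Glo luminescence after 72 h compound exposure at 37 degrees C. Cells: drug-selected KB-V1 line, DMEM phenol-red free plus 10% FBS. Compounds tested at multiple concentrations; normalized data fitted to concentration-effect curves.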
SW480 rereplic – DNA re-replication induction in SW480 cells; SW480 DNA re-replication, Hoechst DNA content imaging, 48 h; Potency, µM (titrated, usually from 46.1 µM), without a hit: at the top dose re-replication activation, actives largely listed as activators; 340,000 compounds, 1.8% hits; AID 624297; note: % of control where 0% means no effect; nearly all actives have a fitted effect of over 55% in size
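Image-based DNA-content assay: after two days of treatment, nuclei were labelled with the DNA dye Hoechst and imaged, and hits were compounds raising the count of nuclei showing high fluorescence intensity.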
KB-3-1 cytotox – kills parental KB-3-1 adenocarcinoma cells | KB-3-1 viability, CellTiter-Glo ATP luminescence, 72 h | Potency, µM (highest dose often 46.1 µM), most hits filed as cytotoxic | 400,000 compounds, 1.4% hits; note: % is set by controls: 0 for no effect and ±100 for the full control effect; nearly all actives have a fitted effect of over 60% in size
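Viability of parental KB-3-1 cells, measured by CellTiter-Glo luminescence, followed a 72 h incubation at 37 °C with pinned compounds in phenol-red-free DMEM containing 10% FBS.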
PINK1 modulator – modulators of PINK1 expression; PINK1 immunofluorescence, high-content cytometry, 24 h; Potency, µM (titrated, usually from 76.6 µM), for inactives: at the top dose activation (PINK1 increase), hits mostly activators; 410,000 compounds, 0.2% hits; AID 624263; active = well fitted activation curve with a large enough effect; inconclusive = small, poorly fitted or top-dose-only effect; cell line not stated here; note: % of control where 0% means no effect; nearly all actives have a fitted effect of over 65% in size
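Stable cell line, 250 cells/well, 12 h attachment; compounds pinned at 5 concentrations, 24 h; CCCP control. Fixed with nuclear dye, primary antibodies 12 h at 10 degrees C, secondary plus cell stain; laser-scanning cytometer read.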
* hit, by the source's call; i = inactive; ? = inconclusive; nt = no result shown; [ ] = dose if it differs, or a comment. Rows were chosen to be rich in hits. Some 6.8% of all compounds tested hit in one or more screens of this group. Unless noted, calls come from the whole dose curve; as a rule, active = well fitted curve in the direction sought with a large enough effect; inconclusive = small, poorly fitted or top-dose-only effect, or another doubt; inactive = no such curve, though single readings can be large; an effect the other way counts as inactive or inconclusive. Potency is the fitted concentration of half-maximal effect.

SMILES	TSG101-PTAP inh	MCF10A rereplic	KB-V1 cytotox	SW480 rereplic	KB-3-1 cytotox	PINK1 modulator
Cc1cc(-n2c(SCC(=O)Nc3ccc(F)c(F)c3)nc3n[nH]c(C)c3c2=N)ccc1Cl	1%	2.3µM*	i	?	i	2%
Cc1nc(N2CCCCC2)c2c(C)c(C(=O)Nc3cccc(C(F)(F)F)c3)sc2n1	-1%	18µM*	i	-149%	i	21%
COc1ccccc1-n1c(-c2ccccc2)c[nH]c1=S	-5%	5.2µM*	i	-7%	i	5%
CN(Cc1ccccc1)CC(O)COc1ccc(CNCc2cccnc2)cc1 (centres undefined)	0%	?	i	21%	i	0%
Cc1ccc(S(=O)(=O)N(C)c2ccc3sc(C)nc3c2)cc1	-3%	9.2µM*	i	?	i	9%
O=C(CSc1nc2ccccc2c(=O)n1Cc1ccco1)N1CCCCCC1	-6%	?	18µM*	18%	?	-2%
CCN(CC)CCNC(=O)c1cc(-c2ccc(Br)s2)nc2ccccc12	-9%	?	?	?	i	-1%
COc1ccc(Br)cc1/C=N/Nc1ccccn1	1%	23µM*	i	?	i	4%
CCCCOc1ccc(CNC(=S)N/N=C/c2ccc(OC)c(OC)c2)cc1	-6%	5%	18µM*	?	?	3%
O=C(c1cc(COc2ccc(F)cc2Cl)on1)N1CCC(c2ccncc2)CC1	-5%	?	4.1µM*	1%	i	0%
CCCS(=O)(=O)N1CC(=O)N(c2ccccc2F)C(C)(C(=O)NC2CCCCCC2)C1 (centres undefined)	nt	nt	i	nt	i	2%
O=C(CCN1C(=O)/C(=C\c2ccccc2)SC1=S)N1CCOCC1	-4%	11%	?	-24%	?	7%
CCCN(CCC)C(=O)CSc1nnc2cc(C)c3ccccc3n12	nt	nt	i	nt	i	12%
COc1ccc2c(c1)c1c(c(=O)n(-c3ccc(C)cc3)c(=O)n1CC(=O)Nc1cc(C)ccc1C)n2C	nt	nt	i	nt	i	2%
CC1(C)Cc2ccccc2C(Nn2cnnc2)=N1	1%	22%	i	1%	i	0%[38.3 µM]
CCCCOc1ccc(NC2=NC3(CCCC3)N=C(N)N2)cc1	-5%	?	i	1%	7.3µM*	?
CC(=O)O[C@H]1[C@@H](O)[C@H](O)[C@H](Oc2c(O)c(C)c3c4c2[C@@H](C)CC[C@@H]4[C@@H](C)C[C@H]3C=C(C)C)O[C@H]1C	nt	?	26µM*	-13%	?	-1%
O=C(NCC1(N2CCOCC2)CCCC1)c1cnn(-c2nccc(-c3cccs3)n2)c1C1CC1	nt	nt	nt	nt	nt	1%
CC(C)C[C@@H](CN1CCCC1CN1C(=S)NC[C@@H]1Cc1ccc(O)cc1)N1C[C@H](Cc2ccc(O)cc2)N(CC2CCCCCC2)C1=S (some centres undefined)	-4%	?	?	4%	?	-1%
CC(=O)OCC(=O)Nc1ccc([N+](=O)[O-])cc1Cl	-1%	-1%	?	1%	i	1%
CC(NC(=O)NC1CCCCC1)C(c1cccs1)N1CCN(Cc2ccccc2)CC1 (centres undefined)	1%	2%	i	-1%	i	0%
Cc1ccc(-c2nc3c(c(SCC(=O)Nc4cccc(C(=O)O)c4)n2)Cc2cccc(C)c2O3)cc1	nt	nt	?	nt	?	1%
CC1(C(=O)NCCC(F)(F)F)Cc2c(-c3ccccc3)ccnc2O1 (centres undefined)	nt	nt	21µM*	nt	?	2%
COc1ccc(OC)c(NC(=O)c2ccc(-c3nc(COc4ccccc4)c(C)o3)cc2)c1	nt	nt	i	nt	i	0%
Cc1ccc(SCc2nc(-c3ccc(C(=O)NCc4ccccc4Cl)cc3)oc2C)cc1	nt	nt	?	nt	i	3%
CC(=O)c1ccc(NS(=O)(=O)c2cc(-c3cc(C)no3)ccc2C)cc1	nt	nt	?	nt	?	6%
